According to the antibiotic and cytotoxicity screens of Wong et al. (2023):
Out of some 39,000 compounds screened, about 3,300 (8.5%) were called active. The sample holds actives, similar compounds and a random draw of the others, so the mix is not that of the screen.

These compounds were tested on HepG2 (assay: cytotoxicity call (relative viability < 0.9)). Details: 10 µM.
With C[C@@H]1CN([C@H](C)CO)C(=O)c2cc(NS(=O)(=O)c3ccccc3)ccc2O[C@H]1CN(C)Cc1ccc(-c2ccccc2)cc1 the cytotoxicity call was “inactive”. In the case of C[C@H]1CCCCO[C@@H](CN(C)Cc2ccccc2)[C@@H](C)CN([C@@H](C)CO)C(=O)c2cc(NC(=O)Nc3ccc(C(F)(F)F)cc3)ccc2O1, the cytotoxicity call was “active”. CC(C)NC(=O)Nc1cccc2c1O[C@H](CN(C)Cc1ccc(Oc3ccccc3)cc1)[C@@H](C)CN([C@H](C)CO)C2=O was tested, and the cytotoxicity call was “inactive”. In the case of CC(=O)NCCCC[C@@H]1NC(=O)[C@@H]2C[C@H](C(=O)NCCCCCCNC(=O)CS)[C@H](c3ccc(O)cc3)N2C1=O, the cytotoxicity call was “inactive”. With NNc1ccc2[nH]c(=O)[nH]c2c1 the cytotoxicity call was “inactive”. COc1ccc([C@@H]([C@H](Cc2ccccc2)OC(C)=O)N2C[C@@H](OC(C)=O)[C@@H]3C(=NO[C@H]3c3ccccc3)[C@@H]2Cc2ccccc2)cc1 was tested, and the cytotoxicity call was “inactive”. For C[C@H]1CN([C@@H](C)CO)C(=O)Cc2cc(NC(=O)CCC(F)(F)F)ccc2O[C@@H]1CN(C)C(=O)Nc1cccc2ccccc12, the cytotoxicity call was “inactive”. In the case of O=C(C[C@H]1CC[C@H](NC(=O)c2cccnc2)[C@@H](CO)O1)NCCN1CCCCC1, the cytotoxicity call was “inactive”. In the case of Cc1noc(C)c1NC(=O)Nc1ccc2c(c1)C(=O)N([C@H](C)CO)C[C@H](C)[C@@H](CN(C)Cc1ccc(Cl)c(Cl)c1)OCCCC[C@@H](C)O2, the cytotoxicity call was “inactive”. With COc1ccc([C@H]([C@H](Cc2ccccc2)OC(C)=O)N(CC#C[C@@H](O[Si](c2ccccc2)(c2ccccc2)C(C)(C)C)c2ccccc2)[C@@H](Cc2ccccc2)C(OC)OC)cc1 the cytotoxicity call was “inactive”. With C[C@H](CO)N1C[C@H](C)[C@@H](CN(C)Cc2ccc(C(=O)Nc3ccccc3N)cc2)Oc2c(NC(=O)c3ccc(-c4nccs4)cc3)cccc2C1=O the cytotoxicity call was “inactive”. For C[C@@H]1CN([C@H](C)CO)C(=O)c2cc(NS(C)(=O)=O)ccc2O[C@@H]1CN(C)Cc1ccc(C(=O)Nc2ccccc2N)cc1, the cytotoxicity call was “inactive”. For CN(C)CCC(c1ccc(Br)cc1)c1ccccn1.O=C(O)C=CC(=O)O (stereo not drawn), the cytotoxicity call was “active”. With C[C@@H]1CCCCO[C@H](CN(C)Cc2ccncc2)[C@@H](C)CN([C@H](C)CO)C(=O)c2cc(NC(=O)Nc3ccccc3)ccc2O1 the cytotoxicity call was “inactive”. Cn1cnc(S(=O)(=O)N[C@@H]2C=C[C@H](CC(=O)NCC3CC3)O[C@H]2CO)c1 was tested, and the cytotoxicity call was “inactive”. For COc1ccc(S(=O)(=O)Nc2cccc3c2O[C@@H](CN(C)Cc2ccc(-c4ccccc4)cc2)[C@@H](C)CN([C@@H](C)CO)C3=O)cc1, the cytotoxicity call was “inactive”. In the case of COc1ccc2c3c([nH]c2c1)[C@H](CO)N(Cc1ccc(cc1)Cl)C[C@]13CN(CCc2ccccc2)C1, the cytotoxicity call was “active”. In the case of O=c1[nH]ncc2ccccc12, the cytotoxicity call was “inactive”. In the case of C[C@H]1CN([C@@H](C)CO)C(=O)c2cccc(NC(=O)Nc3ccc4c(c3)OCO4)c2O[C@H]1CN(C)Cc1ccc(-c2ccccc2)cc1, the cytotoxicity call was “inactive”. For CC(C)NC(=O)Nc1ccc2c(c1)C(=O)N([C@@H](C)CO)C[C@H](C)[C@H](CN(C)C(=O)NC1CCCCC1)O2, the cytotoxicity call was “inactive”. With CC(C)=CCC[C@@H](C)CCO the cytotoxicity call was “inactive”. C[C@H]1CN([C@@H](C)CO)C(=O)c2cc(NC(=O)Nc3ccc4c(c3)OCO4)ccc2O[C@H]1CN(C)Cc1ccc(Oc2ccccc2)cc1 was tested, and the cytotoxicity call was “inactive”. For C[C@@H]1CCCCO[C@H](CN(C)S(=O)(=O)c2ccc(F)cc2)[C@@H](C)CN([C@H](C)CO)C(=O)c2cc(NC(=O)Nc3ccc4c(c3)OCO4)ccc2O1, the cytotoxicity call was “active”. CC(=O)N(O)CCCCCNC(=O)CC(O)(CC(=O)NCCCCCN(O)C(C)=O)C(=O)O was tested, and the cytotoxicity call was “inactive”. In the case of C[C@H](CO)N1C[C@H](C)[C@@H](CN(C)S(=O)(=O)c2cn(C)cn2)Oc2ncc(C#CCN(C)C)cc2C1=O, the cytotoxicity call was “inactive”. In the case of C[C@H](CO)N1C[C@H](C)[C@H](CN(C)Cc2ccc(C(F)(F)F)cc2)Oc2c(NC(=O)Nc3ccc(F)cc3)cccc2C1=O, the cytotoxicity call was “inactive”. With C[C@@H]1CCCCO[C@@H](CN(C)Cc2ccc(Cl)c(Cl)c2)[C@H](C)CN([C@@H](C)CO)C(=O)c2cc(NC(=O)Nc3ccc(C(F)(F)F)cc3)ccc2O1 the cytotoxicity call was “active”. O=C(Nc1cccc2cccnc12)[C@@H]1[C@H](c2ccc(-c3ccccc3)cc2)CC(=O)N1C(=O)OCc1ccccc1 was tested, and the cytotoxicity call was “inactive”. With C[C@@H]1CN([C@H](C)CO)C(=O)Cc2cc(NS(=O)(=O)c3ccc(F)cc3)ccc2O[C@H]1CN(C)S(=O)(=O)c1ccc(F)cc1 the cytotoxicity call was “inactive”. CC(C)NC(=O)Nc1ccc2c(c1)CC(=O)N([C@@H](C)CO)C[C@@H](C)[C@H](CN(C)Cc1ccc(-c3ccccc3)cc1)O2 was tested, and the cytotoxicity call was “inactive”. COc1ccc(S(=O)(=O)Nc2ccc3c(c2)C(=O)N([C@@H](C)CO)C[C@@H](C)[C@@H](CN(C)Cc2ccc4c(c2)OCO4)OCCCC[C@@H](C)O3)cc1 was tested, and the cytotoxicity call was “inactive”. In the case of C[C@H]1CN([C@@H](C)CO)C(=O)CCCn2cc(nn2)CO[C@H]1CN(C)C(=O)Nc1cccc(Oc2ccccn2)c1, the cytotoxicity call was “inactive”. For CCNC(=O)C[C@H]1CC[C@H](NC(=O)C2CC2)[C@H](CO)O1, the cytotoxicity call was “inactive”. C[C@H](CO)N1C[C@H](C)[C@@H](CN(C)S(=O)(=O)c2ccc(Cl)cc2)Oc2c(NC(=O)Nc3cccc4ccccc34)cccc2C1=O was tested, and the cytotoxicity call was “active”. With COc1ccc2c3c(n(c2c1)C)[C@H](CO)N(C[C@]13CCN(CC1)C(=O)c1ccncc1)C(=O)C1CCOCC1 the cytotoxicity call was “inactive”. For CCc1nc2ccc(C(=O)Nc3cc(-c4ccccc4)ccc3OC)cn2c1N(C)C(=O)Cc1ccccc1, the cytotoxicity call was “inactive”. C[C@@H]1CN([C@H](C)CO)S(=O)(=O)c2ccc(C#CCN(C)C)cc2O[C@H]1CN(C)C(=O)c1ccccc1F was tested, and the cytotoxicity call was “inactive”. With C[C@@H]1CCCCO[C@@H](CN(C)C(=O)c2ccccc2)[C@@H](C)CN([C@H](C)CO)C(=O)c2cc(NC(=O)Nc3ccc(C(F)(F)F)cc3)ccc2O1 the cytotoxicity call was “active”. For Cc1ccc(S(=O)(=O)N[C@@H]2CC[C@@H](CC(=O)N3CCC(Cc4ccccc4)CC3)O[C@@H]2CO)cc1, the cytotoxicity call was “inactive”. With C[C@H]1CN([C@@H](C)CO)C(=O)c2cccc(NC(=O)Nc3ccc(F)cc3)c2O[C@@H]1CN(C)S(=O)(=O)c1cn(C)cn1 the cytotoxicity call was “active”. In the case of C[C@H]1CCCCO[C@H](CN(C)C(=O)CCC(F)(F)F)[C@@H](C)CN([C@@H](C)CO)C(=O)c2cc(NS(=O)(=O)c3cccs3)ccc2O1, the cytotoxicity call was “inactive”. With COc1ccc(S(=O)(=O)N(C)C[C@H]2Oc3ccc(NC(=O)c4ccncc4)cc3CC(=O)N([C@H](C)CO)C[C@@H]2C)cc1 the cytotoxicity call was “inactive”. For Cc1sccc1-c1csc(N)n1, the cytotoxicity call was “inactive”. C[C@H](CO)N1C[C@H](C)[C@H](CN(C)Cc2ccc(-c3ccccc3)cc2)Oc2c(NC(=O)c3ccncc3)cccc2C1=O was tested, and the cytotoxicity call was “inactive”. C[C@@H]1CN([C@@H](C)CO)C(=O)c2cccc(NC(=O)c3nc4ccccc4s3)c2O[C@H]1CN(C)C(=O)Nc1cccc2ccccc12 was tested, and the cytotoxicity call was “active”. In the case of C[C@H](CO)N1C[C@H](C)[C@H](CN(C)CC2CCCCC2)Oc2c(NC(=O)Nc3ccc(C(F)(F)F)cc3)cccc2C1=O, the cytotoxicity call was “inactive”. With COc1ccc(S(=O)(=O)N(C)C[C@H]2Oc3ccc(NC(=O)C4CC4)cc3C(=O)N([C@@H](C)CO)C[C@H]2C)cc1 the cytotoxicity call was “inactive”. With Cc1ccc(S(=O)(=O)Nc2cccc3c2O[C@H](CN(C)C(=O)Nc2cccc4ccccc24)[C@H](C)CN([C@H](C)CO)C3=O)cc1 the cytotoxicity call was “inactive”. For C[C@@H]1CCCCO[C@H](CN(C)S(=O)(=O)c2ccc(Cl)cc2)[C@H](C)CN([C@H](C)CO)C(=O)c2cc(NC(=O)Cc3ccccc3)ccc2O1, the cytotoxicity call was “active”. Cc1c(C)n2c3c(=O)n(C)c(=O)n(C)c3nc2n1CCO was tested, and the cytotoxicity call was “inactive”. For C[C@H]1CN([C@@H](C)CO)C(=O)Cc2cc(NC(=O)Cn3cnnn3)ccc2O[C@@H]1CN(C)Cc1ccccc1, the cytotoxicity call was “inactive”. In the case of C[C@@H]1CN([C@H](C)CO)C(=O)c2cc(C#CC3(O)CCCC3)cnc2O[C@@H]1CN(C)C(=O)CN(C)C, the cytotoxicity call was “inactive”. With C[C@H]1CN([C@@H](C)CO)C(=O)Cc2cc(NC(=O)Cc3ccccc3)ccc2O[C@@H]1CN(C)Cc1ccc(Cl)c(Cl)c1 the cytotoxicity call was “inactive”. For COc1ccc(C#Cc2ccc3c(c2)[C@]2(C(=O)N3)[C@H](c3ccc(OCCO)cc3)N3[C@H](c4ccccc4)[C@H](c4ccccc4)OC(=O)[C@H]3[C@@H]2C(=O)N2CCN(c3ncccn3)CC2)cc1, the cytotoxicity call was “inactive”. C[C@@H]1CN([C@@H](C)CO)C(=O)c2cccc(NS(=O)(=O)c3cn(C)cn3)c2O[C@@H]1CN(C)S(=O)(=O)c1cccs1 was tested, and the cytotoxicity call was “inactive”. With Cc1ccc(-c2ccc3c(c2)O[C@@H](CN(C)C(=O)CN(C)C)[C@H](C)CN([C@@H](C)CO)S3(=O)=O)cc1 the cytotoxicity call was “inactive”. For CC(C)NC(=O)Nc1ccc2c(c1)C(=O)N([C@H](C)CO)C[C@H](C)[C@H](CN(C)C(=O)Nc1ccc(C(F)(F)F)cc1)OCCCC[C@H](C)O2, the cytotoxicity call was “inactive”. With C[C@H](CO)N1C[C@H](C)[C@@H](CN(C)Cc2ccc3c(c2)OCO3)OCCCC[C@H](C)Oc2ccc(NC(=O)Nc3ccc4c(c3)OCO4)cc2C1=O the cytotoxicity call was “inactive”. For Cc1ccc(S(=O)(=O)N(C)C[C@H]2Oc3ccc(NC(=O)CCCN(C)C)cc3C(=O)N([C@@H](C)CO)C[C@H]2C)cc1, the cytotoxicity call was “inactive”.
